DT40 TDP1 CPT – qHTS for Inhibitors of human tyrosyl-DNA phosphodiesterase 1 (TDP1): qHTS in cells in presence of CPT; chicken DT40 Tdp1-/-;hTDP1 cells + 20 nM CPT, ATP luminescence, 48 h; Potency, µM (top dose mostly 46.2 µM), without a hit: at the highest dose activity change, negative = growth inhibition, usual class: inhibitors; 420,000 compounds, 12% hits; also: potency is read from the fitted curve at half-maximal effect; nearly all actives have a fitted effect of over 55% in size
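Chicken DT40 Tdp1-/- cells complemented with human TDP1, 400 cells/well, exposed to compounds plus 20 nM camptothecin for at least 48 h at 37 C; viability read as ATP content by CellTiter-Glo luminescence.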
IL1B secr inh – qHTS for Inhibitors of Inflammasome Signaling: IL-1-beta AlphaLISA Primary Screen | THP-1 LPS/ATP IL-1B secretion, AlphaLISA, 16 h; stronger effect = lower value | 360,000 compounds, 4.7% hits | activity change, % at 57.5 µM; in the data active = activity change below about -50%; inconclusive = mostly about -30% to -49%
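THP-1 cells pretreated 1 hr with compounds (up to 57.5 uM final), then stimulated with LPS (250 ng/mL final) plus ATP (1.25 mM final); secreted IL-1B measured by AlphaLISA after 16 hr, decreased signal indicating inhibition.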
TDP1 block – qHTS Assay for Inhibitors of Tyrosyl-DNA Phosphodiesterase (TDP1). 350,000 compounds, 0.28% hits. Potency, µM (top dose mostly 130 µM), for the others: at the highest dose activity change, negative = inhibition, most hits filed as inhibitors. Tyrosyl-DNA phosphodiesterase 1 (Homo sapiens), Q9NUW8. recombinant TDP1, AlphaScreen DNA substrate cleavage. AID 485290, 2010; also: potency is read from the fitted curve at half-maximal effect; nearly all actives have a fitted effect of over 40% in size
Target sequence (Q9NUW8 whole entry, looked up): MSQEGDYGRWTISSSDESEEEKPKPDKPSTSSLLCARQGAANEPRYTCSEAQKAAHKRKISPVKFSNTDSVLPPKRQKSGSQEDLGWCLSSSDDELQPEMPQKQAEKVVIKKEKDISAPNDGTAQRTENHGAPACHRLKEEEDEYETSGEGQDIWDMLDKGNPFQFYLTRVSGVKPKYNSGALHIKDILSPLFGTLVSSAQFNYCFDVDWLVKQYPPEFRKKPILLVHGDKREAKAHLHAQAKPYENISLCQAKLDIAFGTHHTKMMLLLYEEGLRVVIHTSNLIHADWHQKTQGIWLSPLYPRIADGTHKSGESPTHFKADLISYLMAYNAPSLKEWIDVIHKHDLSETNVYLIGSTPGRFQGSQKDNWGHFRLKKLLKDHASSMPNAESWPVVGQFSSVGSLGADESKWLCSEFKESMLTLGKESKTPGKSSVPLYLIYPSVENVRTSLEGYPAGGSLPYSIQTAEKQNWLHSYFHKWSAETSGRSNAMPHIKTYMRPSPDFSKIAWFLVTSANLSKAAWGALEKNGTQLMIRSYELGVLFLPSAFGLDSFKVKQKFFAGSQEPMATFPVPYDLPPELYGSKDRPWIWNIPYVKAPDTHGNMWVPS
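AlphaScreen read-out: signal falls as enzyme removes the 3' tyrosine-FITC from a 5'-biotinylated DNA oligo (15 nM, 5 min, RT). Enzyme was E. coli-made recombinant Tdp1 at 1 nM, exposed to compound for 15 min beforehand; beads 10 ug/ml, 10 min.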
Giardia killer – Small Molecules that selectively kill Giardia lamblia: qHTS. 340,000 compounds, 0.15% hits. activity change, % at 7.66 µM, hits read low. Giardia lamblia trophozoite viability. AID 540267, 2011; in the data active = activity change below about -80%; inconclusive = between about -30% and that limit;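 also: parasites exposed to compound for two days anaerobically before the ATP read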
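Viability, read as ATP luminescence: trophozoites at 100 cells/well, compound added, 48 hrs anaerobic at 37 deg C, then 15-30 min room-temperature development before reading.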
ELG1 repair inh – qHTS screen for small molecules that inhibit ELG1-dependent DNA repair in human embryonic kidney (HEK293T) cells expressing luciferase-tagged ELG1; HEK293T ELG1-luciferase reporter, luminescence, 16 h; DNA damage induced by 5-fluorouridine; Potency, µM (doses to about 46.1 µM), for the others: at the top dose activity change, negative = inhibition, most hits filed as inhibitors; 330,000 compounds, 2.3% hits; AID 504467, 2011; also: potency is read from the fitted curve at half-maximal effect; nearly all actives have a fitted effect of over 55% in size
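In this reporter screen, reduction of luminescence relative to DMSO vehicle indicated activity. Compounds and 5-fluorouridine were added together to 2,000 cells per well, incubated for 16 hr at 37 °C, then developed with ONE-Glo.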
DT40 TDP1 no CPT – qHTS for Inhibitors of human tyrosyl-DNA phosphodiesterase 1 (TDP1): qHTS in cells in absence of CPT; 420,000 compounds, 15% hits; Potency, µM (series often up to 46.2 µM), for inactives: top-dose activity change, negative = growth inhibition, usual class: inhibitors; DT40 Tdp1-/- hTDP1 cells, no CPT, ATP luminescence, 48 h; also: potency is read from the fitted curve at half-maximal effect; nearly all actives have a fitted effect of over 55% in size
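Compound effects on proliferation are scored in DT40 Tdp1-/-;hTDP1 cells in the absence of CPT. ATP levels (CellTiter-Glo luminescence) are recorded after a ≥48 hr, 37 °C incubation.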
The depositor's hits bear a star; u = inconclusive; x = no result shown; ! = a repeat was not active; [ ] = remark or other dose. The list is not random: actives were taken first. Their share in the collection is about 19%. Unless noted, calls follow the shape of the dose curve; as a rule, active = well fitted curve in the direction sought with a large enough effect; inconclusive = small, poorly fitted or top-dose-only effect, or another doubt; inactive = no such curve, though single readings can be large; an effect the other way counts as inactive or inconclusive. % is scaled to controls: 0 for no effect and ±100 for the full control effect.

SMILES | DT40 TDP1 CPT | IL1B secr inh | TDP1 block | Giardia killer | ELG1 repair inh | DT40 TDP1 no CPT
Cc1ccc(NC(=S)Nc2ccccn2)cc1C | 23µM* | 57 | 1% | -3 | u | 16µM*
CN(C)c1ccc(CNC(=O)c2cnc3sc(N4CCCCCC4)nn3c2=O)cc1 | -14% | x | 7% | x | x | u
COc1ccc(NC(=S)NC(NC(=O)c2ccc(Cl)cc2Cl)C(Cl)(Cl)Cl)c([N+](=O)[O-])c1 (centres undefined) | u | -95* | 8% | 10 | 0% | u
CC1=C(/C=C/C(C)=C/C=C/C(C)=C/CO)C(C)(C)CCC1 | u | -21 | 11%[56.1 µM] | 12 | x | 21µM*!
CC(OC(=O)c1cccc([N+](=O)[O-])c1)C(=O)N1CCc2ccccc21 (centres undefined) | u | 35 | 3% | 7 | 13% | u
Cc1c(C(=O)NNC(=O)c2ccccc2O)oc2ccc(Br)cc12 | 21µM* | 19 | x | 2 | x | u
CC1CCCC(NC(=O)c2cccc(S(=O)(=O)N3CCOCC3)c2)C1C (centres undefined) | u | -16 | x | x | x | u
COc1ccc(-c2cc(C)no2)cc1S(=O)(=O)N1CCCN(Cc2ccccc2Cl)C1 | u | -3 | 5% | -3 | -3% | u
Cc1cc(NC(=O)c2ccc(C)s2)n(-c2nc3ccccc3[nH]2)n1 | u | -26 | -5% | 12 | u | 21µM*
CC1CCCCC12NC(=O)N(CC(=O)OCC(=O)NC(=O)c1ccccc1)C2=O (centres undefined) | -11% | -3 | 1% | -18 | -5% | 27%
Cc1cccc(Cn2c(CN3CCC(C(=O)NC(C)C)CC3)cc3ccccc32)c1 | u | x | 8% | x | x | 23µM*
O=C(O)c1ccc(-c2nc3ccccc3[nH]2)cc1 | 9% | 26 | -1% | 21 | 25% | 11%
O=C(COc1coc(CN2CCN(c3ccc(F)cc3)CC2)cc1=O)NC1CCCC1 | u | 1 | 1% | 6 | -11% | u
CCN1CCN(c2ccc(S(=O)(=O)N3CCCCC3)cc2NC(=O)c2cccc(C)c2)CC1 | u | u | 1% | 1 | 13% | u
O=C(CSc1nnc(-c2ccc(O)cc2)n1Cc1ccco1)c1ccccc1 | -18% | -16 | 4% | -3 | u | u
CCOc1ccc(NC(=O)CSc2nnc(CCNC(=O)c3ccc(OC)cc3)n2C)cc1 | -20% | 5 | 2% | -18 | u | -5%
COc1ccc(N2CCN(C(=O)c3ccc(NS(=O)(=O)c4ccc(F)c(F)c4)cc3)CC2)cc1 | u | 6 | 12% | 1 | 3% | u
CCn1c(SCC(=O)NCCc2ccccc2)nc2sc3c(c2c1=O)CCN(C)C3 | u | -9 | 3% | -3 | u | u
COc1cc(SC)ccc1C(=O)NC1CCCc2ccccc21 (centres undefined) | u | -16 | -17% | -15 | u | u
COc1ccc(C#Cc2c[nH]c(=O)c3cncnc23)cc1OC | -28% | x | 2% | -2 | x | -29%
O=C(NCc1ccccc1)c1ccc(CSc2nc3cccnc3n2Cc2ccccc2F)cc1 | u | x | 1% | x | x | 18µM*
O=C(O)c1cn(C2CC2)c2cc(N3CCN(S(=O)(=O)c4ccc5c(c4)OCCO5)CC3)c(F)cc2c1=O | 15µM* | 32 | -8% | -5 | u | 15µM*
CC(=O)Nc1ccc(/C(C)=N/Nc2nc(Nc3ccccc3)nc(N3CCOCC3)n2)cc1 | 5.2µM* | -25 | -1% | -14 | 6.5µM* | 7.3µM*
COc1ccc(NC(=O)c2oc3ccccc3c2NC(=O)COc2ccccc2OC)c(OC)c1 | -14% | -6 | 2% | 0 | u | -23%
N#Cc1ccc(C(=O)NCCCSc2ccccc2)cc1 | u | 14 | x | -20 | -4% | 21µM*
SMILES | DT40 TDP1 CPT | IL1B secr inh | TDP1 block | Giardia killer | ELG1 repair inh | DT40 TDP1 no CPT
Cc1ccc(/C=N/OC(=O)c2nn(C)cc2Cl)cc1 | 4% | 10 | -2% | -23 | u | -9%
COc1ccc(Cl)cc1NC(=O)Cn1c(=O)c(-c2ccccc2NC(C)=O)nc2ccccc21 | 13µM* | x | 9% | x | x | 15µM*
O=C1C=C(N2CCOCC2)c2cccc3cccc1c23 | -27% | -8 | x | x | x | 15µM*
CC(=O)c1cc(-c2ccccc2)n(CCC(=O)NC(C)(C)C)c1C | 1% | 58 | 0% | -5 | 18% | -20%
CCN1CCN(C(CNS(=O)(=O)c2ccc(Cl)cc2)c2cccnc2)CC1 (centres undefined) | 0% | -7 | 4% | 5 | 12% | -13%
CCOc1ccc2c(c1)-c1c(ssc1=S)C(C)(C)N2C(=O)c1ccco1 | 5.2µM* | -12 | 13% | 16 | u | 2.9µM*
COc1ccc(CCNCc2c(C(=O)O)c(C)n(Cc3ccccc3C)c2C)c(OC)c1 | u | x | 3% | x | x | 18µM*
COc1ccc(OC)c(Nc2nc(NCCCN(C)C)nc(N)c2[N+](=O)[O-])c1 | 4.6µM* | -99* | 3% | -23 | -1% | 4.6µM*
CCc1[nH]nc2c1C(C(C)C)C(C#N)=C(N)O2 (centres undefined) | u | -84* | -2% | -4 | 1% | u
N#Cc1ccc(C(=O)Nc2ccc3ccccc3c2)cc1 | u | 7 | 4% | -8 | u | u
Cc1ccc(N=Nc2c(C)[nH]n(C(N)=S)c2=O)cc1C | 1.8µM* | 10 | 0% | 2 | u | 1.6µM*
O=C(Cn1c(=O)oc2cc(S(=O)(=O)N3CCCCC3)ccc21)N1CCCCC1 | 5% | 16 | 2% | 0 | 6% | -7%
O=C(CN1C(=O)c2cccnc2Sc2ccccc21)Nc1cc(F)ccc1F | u | x | 5% | x | x | u
COCCN(C)C(=O)c1cnn(-c2ncc3c(n2)-c2ccccc2CCC3)c1C1CC1 | -6% | x | x | x | x | -11%
O=C(NCC(O)c1ccccc1)c1ccc(Cl)c(S(=O)(=O)N2CCCC2)c1 (centres undefined) | -26% | 1 | 0% | 3 | u | u
CC(C)C(=O)N1CCN(c2nc(-c3ccc(Cl)cc3)cs2)CC1 | 23µM* | -24 | 0% | -15 | 5% | 13µM*
COc1ccc(-n2nc(C(=O)NCC(=O)NCCC3=CCCCC3)c3ccccc3c2=O)cc1OC | -22% | -19 | -8% | 21 | 9.2µM* | 18µM*
